Experimental data as given in PubChem BioAssay (NCATS).
Several values for one entry are separate records, joined by “and”; a condition that tells them apart may be missing. Identical values can stand only once. Records with an inconclusive call do not appear. Entries that show only a call come without a potency. Values without a mark were called inactive. Activity calls are given as the source filed them. Calls follow the shape of the dose curve; as a rule, active = well fitted inhibition curve with a large enough effect; inconclusive = small, poorly fitted or top-dose-only effect; inactive = flat fitted curve, though single readings scatter.

Assay: Primary qHTS for inhibitors of nuclear receptor binding SET domain protein 2 (NSD2) in an isogenic RCH-ACV NSD2 p.E1099K mutant (9B) (AID 1645876); also: nearly all actives have a fitted effect of over 70% in size
Conditions: RCH-ACV (leukaemia line) NSD2 E1099K (9B) viability, CellTiter-Glo, 72 h; series mostly up to 44.9 µM
Potency is read from the fitted curve at half-maximal effect.

Q: Which Potency does the source give for `CNC(=O)c1ccc(Nc2ncc(C(F)(F)F)c(NCc3nccnc3N(C)S(C)(=O)=O)n2)cc1` here?
A: 2.58 µM (active) and 1.66 µM (active)

Q: Which Potency does the source give for `COc1cccc(-n2nc(C(=O)O)cc2-c2ccc(C3CCCCC3)c(Cl)c2)c1` here?
A: inactive

Q: With `C[C@@H]1O[C@@H](O[C@H]2[C@H](OC(=O)C34CCC5(C)C(=CCC6C7(C)CC(O)C(O[C@@H]8O[C@H](C(=O)O)[C@@H](O)[C@H](O)[C@H]8O)C(C)(C(=O)O)C7CCC65C)C3CC(C)(C)CC4O)O[C@H](C)[C@@H](O)[C@@H]2O)[C@H](O)[C@@H](O[C@@H]2OC[C@](O)(CO)[C@H]2O[C@@H]2O[C@H](CO)[C@@H](O)[C@H](O)[C@H]2O)[C@H]1O` (stereo partly specified) as the compound, how does the activity change, negative = viability loss read?
A: -24% [at 9.23 µM]

Q: Which Potency does the source give for `CC1=CC2(O)/C=C/C(C)(O)CC(O)/C=C/C(=O)OC23C(=O)NC(CC(C)C)C3C1C` (stereo unspecified) here?
A: inactive

Q: With `C#Cc1cnc2[nH]c(=O)n(C(CC)CC)c2n1` as the compound, how does the Potency read?
A: inactive

Q: For `O=C(c1ccc(F)cc1)C1CCN(CCn2c(=O)nc3n(c2=O)CCCC3)CC1`, which Potency is on record?
A: inactive

Q: With `CC(C)C(=O)c1cn(CC(=O)COc2ccc(Oc3ccccc3)cc2)c2ccc(C(=O)O)cc12` as the compound, how does the Potency read?
A: inactive

Q: Which Potency does the source give for `C(#Cc1cccc(CN2CCOCC2)c1)CCN1CCCCC1` here?
A: inactive

Q: Which Potency does the source give for `Cc1c(-c2ccnn2C)cc(C(=O)NCc2ccc(S(C)(=O)=O)cn2)c(=O)n1-c1cccc(C(F)(F)F)c1` here?
A: inactive

Q: Which activity change, negative = viability loss does the source give for `CC(C)(C)NCc1cc(Nc2ccnc3cc(Cl)ccc23)c2c(c1O)CCCC2` here?
A: -8.87% [at 0.588 µM]

Q: With `O=C(O)C[C@@H](NC(=O)c1cc(-c2ccc(-c3ccncc3)cc2)cs1)c1ccccc1` as the compound, how does the Potency read?
A: inactive
